According to PubChem BioAssay (NCI):
About 83,000 compounds went through this panel and 20% of them were active in at least one assay; those are over-represented in the sample as a whole.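 Treatment: one concentration, 48 hours, 96-well format. Scoring: percent growth, with anything below 10 considered active.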 Calls of active or inactive are those of the source.

Tests used:
Experiment in all cases: NCI-60 one-dose screen, 48 h (100 = growth as untreated, 0 = no growth, -100 = all killed)
Conditions in all cases: 10 µM unless noted
HCT-15 colon = system: HCT-15 colon
HT29 colon = system: HT29 colon
SNB-75 CNS = system: SNB-75 CNS
SNB-19 CNS = system: SNB-19 CNS
U251 CNS = system: U251 CNS
PC-3 prostate = system: PC-3 prostate
SK-MEL-5 melanoma = system: SK-MEL-5 melanoma
UACC-62 melanoma = system: UACC-62 melanoma
LOX IMVI melanoma = system: LOX IMVI melanoma
SK-MEL-28 melanoma = system: SK-MEL-28 melanoma

Measured: growth

Clc1ccc2[nH]cc(-c3nn4cc(-c5cccnc5)nc4s3)c2c1
inactive: HCT-15 colon 95.1% | HT29 colon 98.7% | SNB-75 CNS 90.5% | SNB-19 CNS 100% | U251 CNS 93.8% | PC-3 prostate 88.6% | SK-MEL-5 melanoma 96.2% | UACC-62 melanoma 90.1% | LOX IMVI melanoma 123% | SK-MEL-28 melanoma 101%

CC(=O)Nc1nc(C)c(-c2csc(Nc3ccccc3)n2)s1
active: SK-MEL-5 melanoma 9.06%
inactive: HCT-15 colon 16.4% | HT29 colon 28.7% | SNB-75 CNS 38.3% | SNB-19 CNS 35.8% | U251 CNS 40.8% | PC-3 prostate 31.8% | UACC-62 melanoma 21.4% | LOX IMVI melanoma 21.4% | SK-MEL-28 melanoma 38.1%

COc1ccc(C2C(C#N)=C(/N=C/c3ccc(Cl)cc3)Oc3c2sc2c(C)cccc32)cc1 (stereo not given)
inactive: HCT-15 colon 18.8% | SNB-75 CNS 29.2% | SNB-19 CNS 27.9% | U251 CNS 14.1% | PC-3 prostate 19.2% | SK-MEL-5 melanoma 27.8% | UACC-62 melanoma 23% | LOX IMVI melanoma 41.6% | SK-MEL-28 melanoma 61.8%
active: HT29 colon 1.39%

CNCCN(C)c1ccc(Nc2cc(NC3CC3)n3ncc(C#N)c3n2)cc1NC(C)=O
active: HCT-15 colon 9.77% | SNB-75 CNS -24.3% | U251 CNS 5.12% | SK-MEL-5 melanoma -1.54% | UACC-62 melanoma -24.9% | LOX IMVI melanoma -25.7%
inactive: HT29 colon 16.4% | SNB-19 CNS 10.1% | PC-3 prostate 10.7% | SK-MEL-28 melanoma 13%

COc1cc2oc(-c3cccc(NC(=O)c4cccc([N+](=O)[O-])c4)c3)cc(=O)c2c(OC)c1OC
inactive: HCT-15 colon 56% | HT29 colon 66.4% | SNB-19 CNS 53.6% | U251 CNS 41.9% | PC-3 prostate 50.2% | SK-MEL-5 melanoma 55% | UACC-62 melanoma 51% | LOX IMVI melanoma 33.4% | SK-MEL-28 melanoma 88.1%
active: SNB-75 CNS -13.5%

CCCc1[nH]c(-c2cc(N)ccc2Cl)c2c1C(=O)CCCC2
inactive: HCT-15 colon 90.6% | HT29 colon 104% | SNB-75 CNS 89.2% | SNB-19 CNS 100% | U251 CNS 102% | PC-3 prostate 85.6% | SK-MEL-5 melanoma 98.1% | UACC-62 melanoma 82.1% | LOX IMVI melanoma 107% | SK-MEL-28 melanoma 102%

Cc1ccc(-c2nc(SCC(=O)c3ccccc3)nc(Nc3ccc(S(N)(=O)=O)cc3)c2C#N)cc1
inactive: HCT-15 colon 72.1% | HT29 colon 92.3% | SNB-75 CNS 80% | SNB-19 CNS 77.3% | U251 CNS 47.4% | PC-3 prostate 92.6% | SK-MEL-5 melanoma 75.5% | UACC-62 melanoma 80.3% | LOX IMVI melanoma 15.4% | SK-MEL-28 melanoma 81.1%

CCCC/C(=C\c1ccc(O)c(O)c1)C(=O)NC(Cc1ccccc1)C(=O)C(=O)NCCc1ccc(OC)cc1 (stereo not given)
inactive: HCT-15 colon 93.4% | HT29 colon 105% | SNB-75 CNS 86.9% | SNB-19 CNS 91.2% | U251 CNS 103% | PC-3 prostate 94.4% | SK-MEL-5 melanoma 98.9% | UACC-62 melanoma 86.6% | LOX IMVI melanoma 89.4% | SK-MEL-28 melanoma 102%

O=C(CSc1nc2ccccc2c(=O)n1CCc1ccccc1)Nc1ccc(S(=O)(=O)Nc2ccc(Cl)nn2)cc1
inactive: HCT-15 colon 92.4% | HT29 colon 117% | SNB-75 CNS 78.7% | SNB-19 CNS 92.2% | U251 CNS 92.9% | PC-3 prostate 89.3% | SK-MEL-5 melanoma 98.6% | UACC-62 melanoma 84.6% | LOX IMVI melanoma 96.1% | SK-MEL-28 melanoma 108%

COc1ccc(/C(=N\N=C(N)N)c2ccc(Cl)cc2)cc1OC
inactive: HCT-15 colon 77.3% | HT29 colon 54.9% | SNB-75 CNS 46.2% | SNB-19 CNS 72.9% | U251 CNS 72.4% | PC-3 prostate 44% | SK-MEL-5 melanoma 93% | UACC-62 melanoma 80.2% | LOX IMVI melanoma 58.3% | SK-MEL-28 melanoma 96.5%

Cn1cc(-c2nc(N)nnc2-c2c[nH]c3ccc(Br)cc23)c2cc(F)ccc21
inactive: HCT-15 colon 77.2% | HT29 colon 104% | SNB-75 CNS 79.9% | SNB-19 CNS 88% | U251 CNS 97.8% | PC-3 prostate 87.2% | SK-MEL-5 melanoma 91.5% | UACC-62 melanoma 91.7% | LOX IMVI melanoma 92.3% | SK-MEL-28 melanoma 101%

CCOC(=O)c1c(NC(=O)c2ccc(C(F)(F)F)cc2)sc2c3c(ccc12)OCN(C)C3
active: HCT-15 colon -38.2% | HT29 colon -81% | U251 CNS -72.5% | LOX IMVI melanoma -95.1%
inactive: SNB-75 CNS 69.7% | SNB-19 CNS 26.7% | PC-3 prostate 65.3% | SK-MEL-5 melanoma 94.7% | UACC-62 melanoma 88% | SK-MEL-28 melanoma 95.8%

O=S(=O)(Oc1ccc(-c2cn3ccoc3n2)cc1)c1cccc(C(F)(F)F)c1
inactive: HCT-15 colon 95.6% | HT29 colon 103% | SNB-75 CNS 96.3% | SNB-19 CNS 95.2% | U251 CNS 101% | PC-3 prostate 95.2% | SK-MEL-5 melanoma 96.1% | UACC-62 melanoma 86.5% | LOX IMVI melanoma 94.7% | SK-MEL-28 melanoma 106%

NC1=NC2(CCCC2)N(c2ccc(S(=O)(=O)Nc3nccs3)cc2)C(N)=N1
inactive: HCT-15 colon 100% | HT29 colon 109% | SNB-75 CNS 112% | SNB-19 CNS 100% | U251 CNS 104% | PC-3 prostate 102% | SK-MEL-5 melanoma 100% | UACC-62 melanoma 98.9% | LOX IMVI melanoma 99% | SK-MEL-28 melanoma 105%

O=C(CSc1nc2ccccc2c(=O)n1-c1ccc(Cl)c(Cl)c1)Nc1ccc(S(=O)(=O)Nc2ccc(Cl)nn2)cc1
inactive: HCT-15 colon 99.5% | HT29 colon 96.6% | SNB-75 CNS 68.8% | SNB-19 CNS 96.3% | U251 CNS 91.6% | PC-3 prostate 92.3% | SK-MEL-5 melanoma 100% | UACC-62 melanoma 85% | LOX IMVI melanoma 97.4% | SK-MEL-28 melanoma 96.3%

FC(F)(F)c1cc(Br)cc(-c2cc(-c3ccc4c(c3)OCCO4)[nH]n2)c1
active: HT29 colon 6.74% | SNB-75 CNS 5.38%
inactive: HCT-15 colon 15.7% | SNB-19 CNS 34.3% | U251 CNS 23.1% | PC-3 prostate 37% | SK-MEL-5 melanoma 17.9% | UACC-62 melanoma 40.2% | LOX IMVI melanoma 19% | SK-MEL-28 melanoma 68.3%

CC(=O)/C(N=Nc1ccc2oc(=O)ccc2c1)=C(\C)O
inactive: HCT-15 colon 16.5% | HT29 colon 24.4% | SNB-75 CNS 67.8% | SNB-19 CNS 29% | U251 CNS 23.3% | PC-3 prostate 20.7% | UACC-62 melanoma 33.8% | LOX IMVI melanoma 19% | SK-MEL-28 melanoma 47.3%
active: SK-MEL-5 melanoma 9.01%

CC1=C(C)C(=O)C(Nc2cccc(C(=O)OC(C)(C)C)c2)=CC1=O
inactive: HCT-15 colon 60.4% | HT29 colon 104% | SNB-75 CNS 71% | SNB-19 CNS 78.2% | U251 CNS 64.3% | PC-3 prostate 76.7% | SK-MEL-5 melanoma 31.3% | UACC-62 melanoma 65.6% | LOX IMVI melanoma 47.3% | SK-MEL-28 melanoma 96.5%

CCc1cc2c(cc1Cl)nc1c(=O)[nH]c(=O)nc-1n2CCOCC(C)C
inactive: HCT-15 colon 47.4% | HT29 colon 24.3% | SNB-75 CNS 92.5% | SNB-19 CNS 85% | U251 CNS 73.9% | PC-3 prostate 68.9% | SK-MEL-5 melanoma 34.4% | UACC-62 melanoma 72.1% | LOX IMVI melanoma 49.8% | SK-MEL-28 melanoma 87%

Cc1ccc(OCc2occc2C(=O)N2CCOCC2)cc1
inactive: HCT-15 colon 100% | HT29 colon 108% | SNB-75 CNS 81.8% | SNB-19 CNS 99.8% | U251 CNS 103% | PC-3 prostate 107% | SK-MEL-5 melanoma 100% | UACC-62 melanoma 97.9% | LOX IMVI melanoma 108% | SK-MEL-28 melanoma 110%

CC(C)C(/C=C/c1[nH]ncc1-c1cc(Cl)ccc1O)N1CCOCC1 (stereo not given)
inactive: HCT-15 colon 94.9% | HT29 colon 104% | SNB-75 CNS 65.3% | SNB-19 CNS 99.5% | U251 CNS 97.3% | PC-3 prostate 84.7% | SK-MEL-5 melanoma 95% | UACC-62 melanoma 87.1% | LOX IMVI melanoma 98.8% | SK-MEL-28 melanoma 98.9%

CCOC(=O)C1=C(C)NC(C)=C(C(=O)OCc2ccccc2)C1c1cccc(C#N)c1 (stereo not given)
inactive: HCT-15 colon 23% | HT29 colon 11.5% | SNB-19 CNS 41.5% | U251 CNS 41.4% | PC-3 prostate 33.1% | SK-MEL-5 melanoma 54.3% | UACC-62 melanoma 33.4% | LOX IMVI melanoma 35.8% | SK-MEL-28 melanoma 51.2%
active: SNB-75 CNS -4.08%

O=C(CSc1nnc(-c2cccs2)n1-c1ccccc1)Nc1ccccc1F
inactive: HCT-15 colon 52.7% | HT29 colon 75.1% | SNB-75 CNS 84.4% | SNB-19 CNS 83.2% | U251 CNS 89.3% | PC-3 prostate 93.3% | SK-MEL-5 melanoma 91.2% | UACC-62 melanoma 57.7% | LOX IMVI melanoma 78.9% | SK-MEL-28 melanoma 81.1%

CN1CCN(Cc2ccc(NC(=O)c3cncc(C#Cc4cnc5ccc(N)nn45)c3)cc2C(F)(F)F)CC1
active: HT29 colon 5.96% | LOX IMVI melanoma -63%
inactive: HCT-15 colon 49.5% | SNB-75 CNS 57.7% | SNB-19 CNS 35% | U251 CNS 54.6% | PC-3 prostate 36.9% | SK-MEL-5 melanoma 60.8% | UACC-62 melanoma 70.8% | SK-MEL-28 melanoma 41.2%

Cn1c(SCC(=O)c2ccc(F)cc2)nc2ccccc2c1=O
inactive: HCT-15 colon 104% | HT29 colon 101% | SNB-75 CNS 91.1% | SNB-19 CNS 96.9% | U251 CNS 95.3% | PC-3 prostate 94.8% | SK-MEL-5 melanoma 91.6% | UACC-62 melanoma 82.2% | LOX IMVI melanoma 96.3% | SK-MEL-28 melanoma 105%

CN(C)c1ccc(-c2cc(-c3c[nH]c4ccccc34)nc(N)c2C#N)cc1
inactive: HCT-15 colon 11.9% | HT29 colon 11.3% | SNB-75 CNS 21.1% | SNB-19 CNS 40.7% | U251 CNS 26.5% | PC-3 prostate 37% | SK-MEL-5 melanoma 29.8% | UACC-62 melanoma 42% | LOX IMVI melanoma 11.3% | SK-MEL-28 melanoma 59.8%
